Shown are actives, neighbours in structure and some others; about 4.1% of the full set was active somewhere.
MPTP block = blocks calcium-induced mitochondrial swelling; actives 1.4% (n = 360,000); isolated mouse mitochondria, Ca2+ swelling absorbance, 30 min; inhibition, % at 10 µM;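 active = inhibition of 50% or more, scaled per plate between neutral and stimulator controls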;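 note: 0% = DMSO wells given calcium and 100% = 1 mM EGTA wells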
p-CIP stab down = lowers stability of the mouse p/CIP coactivator protein. Q05BA5. F442A p/CIP-EGFP cells, EGFP fluorescence, 16 h. decrease of EGFP signal, % at 10 µM. actives 0.01% (n = 290,000). AID 1984;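 active = EGFP signal decrease of at least 30% at 10 µM or well 3 SD below plate mean, unless failing retest; inactive = the rest, including hits failing retest or dose response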
Target sequence (Q05BA5 1-1403): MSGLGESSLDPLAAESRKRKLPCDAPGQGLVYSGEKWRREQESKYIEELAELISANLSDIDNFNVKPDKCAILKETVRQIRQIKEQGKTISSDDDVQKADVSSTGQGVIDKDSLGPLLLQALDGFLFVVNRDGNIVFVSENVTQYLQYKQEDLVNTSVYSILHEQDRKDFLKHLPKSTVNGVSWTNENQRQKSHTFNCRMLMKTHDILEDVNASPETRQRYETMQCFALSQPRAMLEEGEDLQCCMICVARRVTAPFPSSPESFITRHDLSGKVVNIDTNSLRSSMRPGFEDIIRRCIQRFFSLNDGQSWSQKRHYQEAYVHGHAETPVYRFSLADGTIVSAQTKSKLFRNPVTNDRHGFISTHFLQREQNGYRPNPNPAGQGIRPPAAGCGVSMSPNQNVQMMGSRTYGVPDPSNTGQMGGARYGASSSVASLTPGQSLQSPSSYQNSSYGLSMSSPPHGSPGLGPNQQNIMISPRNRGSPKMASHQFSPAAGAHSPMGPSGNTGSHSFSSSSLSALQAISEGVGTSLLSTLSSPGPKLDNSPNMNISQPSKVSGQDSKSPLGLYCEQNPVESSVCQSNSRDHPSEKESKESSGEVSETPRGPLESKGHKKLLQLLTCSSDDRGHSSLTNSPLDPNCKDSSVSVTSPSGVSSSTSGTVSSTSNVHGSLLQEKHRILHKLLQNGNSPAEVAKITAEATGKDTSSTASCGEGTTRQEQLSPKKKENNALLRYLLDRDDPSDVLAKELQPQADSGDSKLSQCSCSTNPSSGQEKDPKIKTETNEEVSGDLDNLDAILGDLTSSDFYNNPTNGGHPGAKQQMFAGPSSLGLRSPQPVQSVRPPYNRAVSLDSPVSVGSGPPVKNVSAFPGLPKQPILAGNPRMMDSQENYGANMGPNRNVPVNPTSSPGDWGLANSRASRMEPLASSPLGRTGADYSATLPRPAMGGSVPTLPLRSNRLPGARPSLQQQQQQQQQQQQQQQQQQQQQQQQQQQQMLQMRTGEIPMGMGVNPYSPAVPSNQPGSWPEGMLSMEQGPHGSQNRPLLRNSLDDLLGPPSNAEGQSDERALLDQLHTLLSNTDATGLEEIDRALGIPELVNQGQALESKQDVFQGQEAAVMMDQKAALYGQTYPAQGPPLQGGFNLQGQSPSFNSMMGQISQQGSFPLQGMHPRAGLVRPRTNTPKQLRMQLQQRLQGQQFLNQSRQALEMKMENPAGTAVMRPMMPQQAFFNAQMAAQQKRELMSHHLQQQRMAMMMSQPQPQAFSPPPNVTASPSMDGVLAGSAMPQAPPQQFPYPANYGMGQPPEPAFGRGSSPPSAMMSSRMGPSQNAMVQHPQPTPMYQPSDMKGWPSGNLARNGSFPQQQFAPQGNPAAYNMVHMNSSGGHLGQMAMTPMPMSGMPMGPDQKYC
FAS-TE inh = inhibitors of human fatty acid synthase thioesterase domain; P49327; recombinant FAS-TE, OMFH fluorogenic substrate, fluorescence endpoint; inhibition, % at 15 µM; actives 0.67% (n = 360,000);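 active = compounds whose normalised, plate-corrected inhibition of enzyme fluorescence in the single-dose primary screen is 50% or more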;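 note: 0% = DMSO with enzyme and 100% = substrate without enzyme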
GRIN3A LBD mod = modulators (binders) of human NR3A ligand-binding domain; NR3A LBD differential scanning fluorimetry, Tm shift; 0% = protein alone, 100% = glycine-bound protein; Tm shift relative to glycine control, % at 25 µM; actives 2.5% (n = 340,000);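 active = melting temperature shift of at least 10% of the positive control shift, at one fixed dose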
MIN6 prolif = inducers of beta-cell replication in MIN6 cells; MIN6 cells proliferation, ATPlite luminescence, 48 h; cells starved in 0.2% serum; 100% = growth in 10% serum; proliferation, % at 10 µM; actives 0.29% (n = 330,000);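 active = compounds whose signal lies at least 3.5 SD above the mean of all wells on their plate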;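 note: 0% = DMSO-treated cells in low-serum medium and 100% = 10% serum control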
MPTP counter = Rhodamine 123 counter-screen of mitochondrial pore hits. shares compounds with MPTP block. actives 78% (n = 5,000). isolated mitochondria, membrane potential, Rhodamine 123 fluorescence. inhibition, % at 10 µM. AID 624504; in the data active = inhibition above about 22%;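 note: 0% = DMSO vehicle and 100% = positive control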
MPTP swell DR = dose response confirmation of mitochondrial permeability transition pore inhibitors | shares compounds with MPTP block | isolated mitochondria swelling, absorbance | IC50, µM | actives 58% (n = 780) | AID 651561; in the data active = IC50 below about 20 µM
MPTP counter DR = counter-screen for mitochondrial permeability transition pore inhibitors, dose response. shares compounds with MPTP block. isolated mitochondria counterscreen, fluorescence read-out. IC50, µM. actives 49% (n = 780); in the data active = IC50 below about 80 µM
Numbers without * were called inactive; i = inactive; nt = not tested or not shown.

SMILES | MPTP block | p-CIP stab down | FAS-TE inh | GRIN3A LBD mod | MIN6 prolif | MPTP counter | others
Cn1nc(C(=O)NCc2ccccc2Cl)c2c1-c1ccccc1S(=O)(=O)C2 | -1 | 4 | 16 | -1 | 1 | nt
COc1cccc(NC(=O)Nc2ccc3c(c2)N(C)C(=O)CS3)c1 | 88* | -5 | 12 | -2 | 2 | 78*
Nc1ccc(S(=O)(=O)c2ccc(N)nc2)cc1 | -1 | nt | -7 | -1 | nt | nt
CCOc1ccc(C(C)NC(=S)NCc2ccc(Cl)cc2)cc1 (stereo not given) | 60* | -11 | 22 | 5 | -6 | 94*
CCOC(=O)c1c(-c2ccccc2)csc1NC(=O)CSc1nc(N)cc(N)n1 | 80* | -4 | 10 | 0 | -3 | 43*
CCOC(=O)c1sc(=S)n(C)c1NC(=O)c1ccc(OC)cc1 | 5 | 2 | 4 | 3 | -2 | nt
O=C(Nc1ccc(Cl)cc1)c1ccc2snnc2c1 | -2 | 9 | 15 | -34 | -3 | nt
CC(C)NCC(O)Cn1c2c(c3ccccc31)CCc1c-2cnn1-c1ccccc1 (stereo not given) | 87* | -8 | -52 | -5 | -4 | -17
CCn1cc(CN(C)S(=O)(=O)c2ccc3ccccc3c2)c(C)n1 | 91* | -14 | 3 | -1 | -6 | 85*
O=C1CC(c2ccccc2F)C2=C(COC2=O)N1 (stereo not given) | -1 | -4 | -6 | -2 | 2 | nt
C=CC[n+]1c(-c2ccc(OC)c(OC)c2)csc1NNC(=O)Nc1ccccc1 | 64* | -7 | 2 | -1 | -2 | 31*
Cn1nc(CC(=O)Nc2ccc3c(c2)CCC3)c2ccccc2c1=O | 95* | -14 | -2 | 0 | -6 | 78*
O=C(Nc1ccccc1C(=O)O)c1cc(S(=O)(=O)N2CCCCCC2)ccc1Cl | 0 | -2 | 5 | -6 | -2 | nt
O=C(Nc1ccc(Cl)c(Cl)c1)Nc1ccccc1NS(=O)(=O)c1cccs1 | 87* | 2 | 13 | 34* | -6 | 92*
c1ccc2c(c1)oc1c(N3CCN(Cc4ccc5c(c4)OCO5)CC3)ncnc12 | 86* | -1 | 10 | -2 | nt | 77*
COc1ccc(OC)c(C(C(=O)NC2CCCCC2)N(C(=O)c2snc(C(N)=O)c2N)c2ccccc2OC)c1 (stereo not given) | -1 | -8 | -2 | -3 | 7 | nt
O=C(NNC(=S)NC(=O)c1sc2ccccc2c1Cl)c1ccc(Cl)cc1 | 108* | 4 | 6 | -5 | 0 | 20
Cc1cc(C)c(S(=O)(=O)/N=C2\C=C(NS(=O)(=O)c3ccccc3)C(=O)c3ccccc32)c(C)c1 | 87* | -10 | 11 | -4 | -4 | 35*
OCC[C@@H]1C[C@H](O)[C@@H](O)[C@]2(OCCc3cc(Cl)ccc32)O1 | -1 | nt | -8 | nt | nt | nt
CC(C)OC(=O)NCCOC(=O)Nc1ccc(Cl)c(Cl)c1 | 97* | 3 | 22 | 0 | -6 | 98*
O=C(Nc1ccc(Cl)cc1)Nc1csc([N+](=O)[O-])c1 | 79* | -25 | 33 | 33* | -3 | 78*
OCc1ccccc1-c1nc(NCc2ccccc2)nc2ccsc12 | 0 | nt | 1 | nt | nt | nt
CC[C@@]1(C(=O)OC)N[C@H](CN(C)S(=O)(=O)c2ccccc2)[C@@H]2C(=O)N(C)C(=O)[C@@H]21 | -1 | nt | -12 | 1 | -2 | nt
O=C(NCCCc1ccccc1)Nc1cccc(Cl)c1 | 70* | -12 | 36 | 7 | -1 | 95*
CCCCNC(=O)c1cc2c(=O)n3cccc(C)c3nc2s1 | -1 | -10 | 6 | 0 | 2 | nt
SMILES | MPTP block | p-CIP stab down | FAS-TE inh | GRIN3A LBD mod | MIN6 prolif | MPTP counter | others
CSc1cccc(NC(=O)Nc2ccc(Cl)cc2)c1 | 88* | -2 | 0 | 29* | -4 | 104*
O=S1(=O)CC(N2CCC(Cc3ccccc3)CC2)CN1C1CCCCC1 (stereo not given) | 0 | nt | 9 | nt | nt | nt
Cc1nc2cc(-c3ccsc3-n3c(C)ccc3C)[nH]n2c(=O)c1Cl | 67* | -5 | 5 | 0 | -1 | 51*
CCOC(=O)c1ccc(NC(=O)Nc2ccc(OC)c(OC)c2)cc1 | 65* | -2 | 2 | 16* | -2 | 69*
COc1ccc(CNC(=S)Nc2ccc(-c3ccccc3)cc2)cc1 | 18 | 2 | 13 | 6 | -7 | nt
Cc1ccc(S(=O)(=O)N2CCCC(C(=O)NC3=NCCS3)C2)cc1 (stereo not given) | 70* | 11 | -8 | 2 | -1 | 8 | MPTP swell DR=>100;MPTP counter DR=>80
O=C(Nc1ccccc1)Nc1ccc(Cl)c([N+](=O)[O-])c1 | 101* | -1 | 19 | 23* | -5 | 99*
COC(=O)[C@]12CCCCC=C1N(Cc1cccc3ccccc13)C(=O)[C@H](CC(=O)N1CCN(C(=O)C3CC3)CC1)C2 | 0 | nt | -1 | nt | nt | nt
O=C(Nc1cc(Sc2ccccn2)cc([N+](=O)[O-])c1)c1cccc(F)c1 | 97* | -1 | 39 | 5 | -7 | 70*
CCCc1nc(SCC(=O)N2CCCc3ccccc32)c2c(=O)n(C)c(=O)n(C)c2n1 | 0 | -13 | 18 | -1 | -7 | nt
CCOc1ccc(NC(=S)Nc2ccc(C)c([N+](=O)[O-])c2)cc1 | 86* | 4 | 28 | 10 | -1 | 90*
CCOC(=O)c1ccc(-c2c(C(=O)OCC)oc3cc(O)c(CC)cc3c2=O)o1 | 82* | 3 | 3 | -2 | -2 | 86*
C=CCn1c(SCC(=O)Nc2sccc2C(N)=O)nc2ccc(Cl)cc2c1=O | 1 | -15 | 15 | 1 | -3 | nt
COc1ccc(CNC(=S)Nc2ccc(Br)cc2)cc1 | 88* | 12 | 13 | -4 | -3 | 92*
COc1ccccc1N1CCN(C2CCCN(C(=O)c3cc(C(C)C)on3)C2)CC1 (stereo not given) | 0 | nt | -2 | nt | nt | nt
Cc1ccc(C#N)c(SCc2ccccc2F)n1 | 5 | -1 | 37 | -3 | -2 | nt
Cc1ccc(Cn2ncc3c(N4CCCC4)ncnc32)cc1 | 62* | -1 | 1 | 0 | -2 | 1 | MPTP swell DR=>100;MPTP counter DR=>80
CCN(CC)c1ccc(C=C2SC(=S)NC2=O)cc1 | 64* | nt | -138 | -8 | nt | 78*
COc1ccc(C(C)=O)cc1CN1C(=O)C(C)ON=C1c1ncccc1C (stereo not given) | 1 | nt | -6 | nt | nt | nt
CC(=O)c1sc(-c2ccccn2)nc1C | nt | 0 | nt | nt | 0 | nt
CC1CCc2cc(F)ccc2N1C(=O)CSc1nnc(-c2cccs2)n1C (stereo not given) | 0 | -10 | -2 | 1 | 4 | nt

Source: PubChem BioAssay (Sanford-Burnham Center for Chemical Genomics)
